Laboratory results from PubChem BioAssay AID430 (Sanford-Burnham Center for Chemical Genomics, 2006).
Where “and” joins values, the source holds several entries; their conditions need not be identical. Equal entries are not always repeated. About 1,100 (1.7%) of roughly 63,000 compounds were called active. This is one part of a sample in which actives are shown more often than they occur. Cut-off read from the data, not from the text of the source: active = cytotoxicity above about 50%; inactive = the rest. Entries with a potency or affinity are not part of this list. Where a structure was tested more than once in an assay, its records may differ in their call.

Assay: HPDE-C7 pancreatic duct cell viability loss – fluorescence, HTS (AID 430);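 note: cells exposed to compound for 48 hours before viability readout; 0% = vehicle and 100% = reference cytotoxic drug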
Details: HPDE-C7 pancreatic duct cells viability, at 10 µM, stronger effect = higher value

Compound	cytotoxicity
C=CCN1C(=O)CSc2ccc(C(=O)N3CCC4(CC3)OCCO4)cc21	-17.9% (inactive)
CCCCCCn1c(=O)c(C(=O)Nc2c(C)n(C)n(-c3ccccc3)c2=O)c(O)c2ccccc21	51.8% (active)
CCCCCCn1c(N)c(C(=O)NCCN2CCOCC2)c2nc3ccccc3nc21	72.1% (active)
Cc1ccc(-c2nc(CS(=O)CC(=O)N3CCC4(CC3)OCCO4)c(C)o2)cc1 (stereo not drawn)	1.6% (inactive)
COCCOC(=O)c1c(N)n(Cc2ccco2)c2nc3ccccc3nc12	17.4% (inactive)
CCCCCCn1c(O)c(C=Nc2c(C)n(C)n(-c3ccccc3)c2=O)c(=O)[nH]c1=O	5.3% (inactive)
COCCOC(=O)c1c(N)n(Cc2ccc(OC)cc2)c2nc3ccccc3nc12	-32.4% (inactive)
CCCCn1c(O)c(C(CC)=NCc2ccc3c(c2)OCO3)c(=O)[nH]c1=O	10% (inactive)
C=Cn1ccnc1P(=S)(c1ccn(C)c1)c1nccn1C=C	7.8% (inactive)
Cn1c(O)c(/C=N/c2ccccn2)c(=O)n(C)c1=O	-18.2% (inactive)
COc1ccc2c(c1)CC1(CN2C)C(=O)NC(=O)N(c2ccc(C)cc2)C1=O (stereo not drawn)	5.9% (inactive)
COc1ccc(CC2c3cc(OC)c(OC)cc3CCN2C)cc1OC (stereo not drawn)	3.5% (inactive)
Cc1nc2ccc(Cl)cn2c1P(=S)(N1CCOCC1)N1CCOCC1	-4.2% (inactive)
COc1ccc(Cn2c(N)c(C(=O)NCc3ccco3)c3nc4ccccc4nc32)cc1OC	2.8% (inactive)
CCCCCn1c(=O)c(C(=O)NCc2ccccn2)c(O)c2ccccc21	2.6% (inactive)
COc1ccc(Cn2c(N)c(C(=O)NCc3ccco3)c3nc4ccccc4nc32)cc1	69.5% (active)
COc1ccc(C2SCC(=O)Nc3c2c(=O)[nH]n3C2CCCCC2)cc1 (stereo not drawn)	-0.7% (inactive)
N#Cc1ccc(N2CCNCC2)c(F)c1	8.7% (inactive)
COc1ccc(CCNC(=O)c2c(N)n(CCN3CCOCC3)c3nc4ccccc4nc23)cc1	62.9% (active)
CC(=NCCCN1CCOCC1)c1c(O)[nH]c(=O)[nH]c1=O	3.3% (inactive)
CCCCn1c(=O)c(C(=O)Nc2cnccn2)c(O)c2ccccc21	60.1% (active)

Compound	cytotoxicity
CCCCNC(=O)c1c(N)n(CCCOC)c2nc3ccccc3nc12	24.4% (inactive)
Cn1c2ccccc2c2c(C(=O)N3CCC4(CC3)OCCO4)cn(C3CCCCC3)c(=O)c21	-1.3% (inactive)
CCCCN1C(=O)NC(=O)C2(Cc3c(nc4c(C)cccn4c3=O)N3CCc4ccccc4C32)C1=O (stereo not drawn)	13.9% (inactive)
CCOC(=O)c1c(N)n(CCN2CCCCC2)c2nc3ccccc3nc12	9.2% (inactive)
c1ccc2c3c([nH]c2c1)CNCC3	-4.7% (inactive)
CC(CCc1ccccc1)NC(C)C(O)c1ccc(O)cc1 (stereo not drawn)	8.9% (inactive)
CCC(=NCc1cccnc1)c1c(O)n(C2CCCCC2)c(=O)[nH]c1=O	-32.8% (inactive)
CCOc1ccc(C2SCC(=O)Nc3c2c(=O)[nH]n3C2CCCCCC2)cc1 (stereo not drawn)	-18.2% (inactive)
CCCCn1c(=O)c(C(=O)Nc2nc3ccccc3[nH]2)c(O)c2ccccc21	15.2% (inactive)
CC12CCCCC1N(O)CN2O (stereo not drawn)	-2.3% (inactive)
NCCCP(=O)(O)CCc1ccccc1	-5.8% (inactive)
Cc1nnc2ccc(N3CCN(C)CC3)nn12	-0.1% (inactive)
COc1ccc(C2SCC(=O)Nc3c2c(=O)[nH]n3C2CCCCCC2)cc1 (stereo not drawn)	90.9% (active)
CCC(=NCc1ccc2c(c1)OCO2)c1c(O)n(C2CCCCC2)c(=O)[nH]c1=O	64.4% (active)
CCOC(=O)c1cc2c(cn1)[nH]c1ccccc12	30.4% (inactive)
CCCCCn1c(=O)c(C(=O)Nc2ccncc2)c(O)c2ccccc21	68.6% (active)
COc1ccc2nc(NC(=O)CCc3nc(C4=CCN(C)CC4)no3)sc2c1	-12.4% (inactive)
CCOc1ccccc1C1SCC(=O)Nc2c1c(=O)[nH]n2C(CC)CC (stereo not drawn)	-4% (inactive)
CC1(C)C(C(=O)NCc2ccco2)C1(C)C	-21.5% (inactive)
c1ccc2c(c1)[nH]c1cnccc12	72.4% (active)
COc1cc(OC)cc(-n2nc(C(=O)N3CCC4(CC3)OCCO4)c3ccccc3c2=O)c1	-1.5% (inactive)

Compound	cytotoxicity
OCCNc1c2c(nc3ccccc13)CCCC2	-2.4% (inactive)
CCCCCCn1c(=O)c(C(=O)Nc2ccncc2)c(O)c2ccccc21	37.2% (inactive)
CC(C)=CCC12CN3CCN(CC(C3)C1=O)C2	-7.6% (inactive)
CCCCc1nc2ccccc2c(=O)n1-c1ccc(O)cc1	-5.1% (inactive)
CCCCn1c(N)c(C(=O)NCCN2CCOCC2)c2nc3ccccc3nc21	1.4% (inactive)
Cc1cccc(-c2nc3ccccc3c(=O)n2-n2cccc2)c1	19.1% (inactive)
O=C(Nc1ccncc1)c1c(O)c2ccccc2n(Cc2ccccc2)c1=O	-2.4% (inactive)
O=C1NC(=O)C2(Cc3c(nc4ccccn4c3=O)N3CCCCCC32)C(=O)N1Cc1ccccc1 (stereo not drawn)	48.1% (inactive)
CCCCn1c(=O)c(C(=O)Nc2ccccc2S(N)(=O)=O)c(O)c2ccccc21	-2.2% (inactive)
Nc1c(C(=O)NCc2ccco2)c2nc3ccccc3nc2n1Cc1ccc(F)cc1	80.9% (active)
O=c1[nH]c(=O)n(CCc2ccc(F)cc2)c(O)c1C=NCCCn1ccnc1	-19.6% (inactive)
O=c1cccc2n1CC1CC2CN(Cc2ccc3c(c2)OCO3)C1 (stereo not drawn)	-17.1% (inactive)
Cc1nc2ccccc2c(=O)n1-c1cccc(O)c1	3.6% (inactive)
CCCCCn1c(=O)c(C(=O)NCc2ccncc2)c(O)c2ccccc21	60.6% (active)
Nc1c(C(=O)NCCN2CCOCC2)c2nc3ccccc3nc2n1Cc1ccco1	5.7% (inactive)
CNCC(O)c1cccc(OC(=O)c2ccccc2C)c1 (stereo not drawn)	-3.3% (inactive)
C=CCN1C(=O)C2(C(C(=O)OCC)=C(N)Oc3ccccc32)c2c1c1ccccc1oc2=O (stereo not drawn)	5.2% (inactive)
CCCCCn1c(N)c(C(=O)NCCN2CCOCC2)c2nc3ccccc3nc21	10.6% (inactive)
CNCC(O)c1ccc(O)cc1 (stereo not drawn)	50.6% (active)
O=C(Nc1cccnc1)c1c(O)c2c(n(Cc3ccccc3)c1=O)CCCC2	1% (inactive)
Cc1cccc(N2CCc3c2nc2ccccc2c3N)c1	24.2% (inactive) and 50.1% (active)
